# According to PubChem BioAssay (NCI):
# About 83,000 compounds went through this panel and 20% of them were active in at least one assay; those are over-represented in the sample as a whole.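 For each line, cells grew in 96-well plates with the test compound present at a single concentration for 48 hours.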 A number with no mark means an inactive call. Active and inactive are the calls of the source. How the source made its calls: active means growth percent below 10; inactive means the rest.
# How the values were obtained:
# Test in all cases: NCI-60 one-dose screen, 48 h (100 = growth as untreated, 0 = no growth, -100 = all killed)
# HOP-92 NSCLC = conditions: 10 µM unless noted
# NCI-H522 lung = conditions: 10 µM unless noted
# A549/ATCC NSCLC = conditions: 10 µM unless noted
# HT29 colon = conditions: 10 µM unless noted
# SNB-75 CNS = conditions: 10 µM unless noted
# EKVX NSCLC = conditions: 10 µM unless noted
# TK-10 renal = conditions: 10 µM unless noted
# RPMI-8226 leukemia = conditions: 10 µM unless noted
# OVCAR-8 ovarian = conditions: 10 µM unless noted
# OVCAR-5 ovarian = conditions: 10 µM unless noted
# SK-OV-3 ovarian = conditions: 10 µM unless noted
# T-47D breast = conditions: 10 µM unless noted
# MDA-MB-435 melanoma = conditions: 10 µM unless noted
# SNB-19 CNS = conditions: 10 µM unless noted
# UO-31 renal = conditions: 10 µM unless noted
# ACHN renal = conditions: 10 µM unless noted
# CAKI-1 renal = conditions: 10 µM unless noted
# MOLT-4 leukemia = conditions: 10 µM
# COLO 205 colon = conditions: 10 µM
Compound,growth (HOP-92 NSCLC),growth (NCI-H522 lung),growth (A549/ATCC NSCLC),growth (HT29 colon),growth (SNB-75 CNS),growth (EKVX NSCLC),growth (TK-10 renal),growth (RPMI-8226 leukemia),growth (OVCAR-8 ovarian),growth (OVCAR-5 ovarian),growth (SK-OV-3 ovarian),growth (T-47D breast),growth (MDA-MB-435 melanoma),growth (SNB-19 CNS),growth (UO-31 renal),growth (ACHN renal),growth (CAKI-1 renal),growth (MOLT-4 leukemia),growth (COLO 205 colon)
COc1cccc2c1C(=O)c1c(O)c3c(c(O)c1C2=O)CC(O)(/C(C)=N/NC(=O)CCC(=O)N/N=C(\C)C1(O)Cc2c(O)c4c(c(O)c2C(OC2CC(N)C(O)C(C)O2)C1)C(=O)c1c(OC)cccc1C4=O)CC3OC1CC(N)C(O)C(C)O1 (centres undefined),-40.3% [5 µM] (active),-47% [5 µM] (active),-30% [5 µM] (active),-79% [5 µM] (active),-53.2% [5 µM] (active),-19.4% [5 µM] (active),-43.1% [5 µM] (active),-38% [5 µM] (active),13.1% [5 µM],-15.4% [5 µM] (active),-31.4% [5 µM] (active),-24.2% [5 µM] (active),-85.2% [5 µM] (active),–,–,–,–,–,–
c1ccc(CCN2CCCCC2Cc2ccccc2)cc1 (centres undefined),100%,83.5%,96.2%,72.8%,107%,93.4%,96.6%,107%,106%,83%,106%,–,118%,111%,74.7%,94.6%,101%,92.7%,–
C[C@]12CCc3sc(-c4ccc(Cl)cc4)nc3C1=CC[C@@H]1[C@@H]2CC[C@]2(C)C(=O)CC[C@@H]12,98.6%,–,80.2%,–,58.3%,72.3%,–,-17.8% (active),–,–,79.2%,66.2%,75.7%,56.2%,47.3%,70.6%,67.7%,8.47% (active),97.2%
O=[N+]([O-])c1cccc([As]=[As]c2cccc([N+](=O)[O-])c2)c1 (centres undefined),-99.3% (active),–,-75.2% (active),-61.6% (active),-100% (active),–,–,-39.3% (active),–,-85.2% (active),-100% (active),-58.3% (active),-91.5% (active),-98.6% (active),-98.7% (active),-100% (active),-95.9% (active),-37.4% (active),-81.2% (active)
NC(Cc1ccc(O)cc1)C(=O)N/N=C/c1ccc(N(CCCl)CCCl)cc1 (centres undefined),82.1%,–,52.3%,100%,–,92.7%,115%,–,80.5%,115%,90%,79.2%,84.7%,–,52.2%,75.1%,–,–,112%
Nc1ncnc2c1c(C(=O)NO)cn2C1OC(CO)C(O)C1O (centres undefined),-37% (active),-51.1% (active),–,7.07% (active),4.46% (active),6.87% (active),6.25% (active),-21.7% (active),–,16.5%,-18.2% (active),-11.1% (active),-72% (active),11.9%,-58.2% (active),-15.4% (active),-23.1% (active),-32.9% (active),-36.1% (active)
CC(C)(NC(=O)c1nn(CCCCCF)c2ccccc12)c1ccccc1,68.6%,64.3%,76.4%,81.9%,88.5%,94.7%,103%,78.6%,–,103%,87.8%,75.4%,–,106%,76.3%,–,–,71.9%,–
C/C(=C\C(=O)O[C@H]1[C@@H]2[C@H](C)CC[C@H]2[C@]2(C)O[C@@]1(C1CCCCC1)C[C@H]2OC(=O)CO)c1ccccc1,18.3%,20.3%,40.8%,9.35% (active),68.3%,48%,70.5%,-28.7% (active),19%,82.9%,59.7%,–,61.7%,64.4%,-47.2% (active),-16.5% (active),-25% (active),–,–
O=C1NC(=O)C(=Cc2cn(Cc3ccccc3)c3ccccc23)C(=O)N1,79.3%,102%,–,–,77.6%,63.7%,–,75.7%,81.1%,18.4%,53.2%,55.9%,91.4%,–,71.7%,92.7%,62.4%,–,18.3%
COc1cc(N(CCCl)CCCl)ccc1C=Nc1ccccc1C(=O)O,97.8%,32.8%,92.6%,98.2%,85.8%,–,124%,97.2%,92.9%,108%,105%,97.6%,102%,97.2%,–,97%,–,97.2%,–
CCN(CC)CCOc1c(C(C)C)cccc1C(C)C,106%,93.3%,89.5%,95.4%,–,96.5%,110%,103%,–,90.6%,112%,85.1%,114%,–,94.4%,–,89.8%,102%,–
CCOC(=O)Nc1cc(Cl)c([N+](=O)[O-])c(NC(=O)OCC)n1,78.2%,7.41% (active),95.2%,82.5%,97.3%,–,103%,71.5%,–,104%,103%,82.1%,65.4%,98.1%,99.5%,53.6%,-95.5% (active),79.6%,115%
C=CC(O)CN1CC1CC (centres undefined),93.6%,–,92.8%,–,–,102%,–,–,89.1%,–,107%,101%,99.1%,–,86.3%,102%,–,96.2%,114%
Nc1ccc([N+](=O)[O-])c2c1Oc1ccccc1O2,84.4%,–,93.8%,103%,82.8%,91.9%,94.4%,105%,92.9%,88.1%,88.9%,72.7%,106%,80.8%,10%,108%,58.3%,79.7%,99.3%
O=c1[nH]c2cc(Cl)ccc2n1C1CCN(CCCC(c2ccc(F)cc2)c2ccc(F)cc2)CC1,-37.7% (active),-56.4% (active),–,-36.9% (active),60.7%,61.5%,–,-52.8% (active),-56.7% (active),76.3%,78.1%,41.5%,18.2%,–,-48.3% (active),–,–,-28.3% (active),-88.3% (active)
COc1ccccc1N1CCN(CCc2c[nH]c3cc4c(cc23)OCO4)CC1,-8.6% (active),72%,–,44.2%,91.6%,77.7%,–,47.1%,–,60.2%,104%,83.1%,78%,79.6%,33.2%,–,75.5%,84.7%,74.7%
OC1(c2ccc(Cl)cc2Cl)c2ccccc2C2=NCCN21 (centres undefined),-2.5% (active),–,103%,92.2%,94.2%,97.9%,76.6%,82.3%,102%,94.4%,89.5%,–,98%,–,82.1%,103%,-21.8% (active),78.9%,90.6%
CC(=O)Oc1ccc(Cl)cc1,91.1%,–,97.9%,98.3%,81.9%,101%,97%,–,101%,88.7%,–,94.2%,101%,91.2%,59%,97.5%,90.5%,90.3%,107%
O=C(CC1(O)C(=O)Nc2ccc(F)cc21)c1ccc(C(=O)NCC2CCC3(CC2)OOC2(CCCCC2)OO3)cc1 (centres undefined),-65.3% (active),–,-66.5% (active),–,69.8%,-29.9% (active),–,12.7%,19.7%,87.3%,91.1%,29.6%,–,80.2%,-81.7% (active),-25.2% (active),-15.9% (active),–,33.7%
O=C(CCl)NCNC(=O)CCl,99.5%,–,93.2%,105%,85.9%,–,105%,83%,92.4%,115%,98.8%,92.6%,93.9%,108%,93.5%,94.5%,–,90.4%,109%
